HP1b chromo inh – HP1-beta chromodomain-methylated histone interaction inhibition | P83916 | AlphaScreen HP1-beta / biotin-H3K9me3 peptide binding | Potency, µM (doses to about 114 µM), actives largely listed as inhibitors | 390,000 tested, 0.56% active; also: nearly all actives have a fitted effect of over 70% in size
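Compound inhibition of the preformed complex between 50 nM HP1-beta and 50 nM biotinylated H3K9me3 peptide was read by AlphaScreen. Buffer was PBS pH 7.4 with 0.01% Tween-20. Incubations ran 30 min at room temperature, with 10 ug/mL donor/acceptor beads.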
GLS inh – inhibitors of human glutaminase (GLS). 410,000 tested, 0.21% active. Potency, µM (titrated, usually from 45.5 µM), actives largely listed as inhibitors. AID 624170. GLS enzymatic activity, qHTS titration. O94925
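Compounds were pin-transferred onto hKGA, after which L-glutamine (1 mM solution) and a detection mix of glutamate oxidase, HRP and Amplex Red were added. Initial and 30 min RT fluorescence reads were collected.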
BAZ2B block – inhibitors of human BAZ2B bromodomain. AlphaScreen BAZ2B-H3K14Ac peptide displacement. Q9UIF8. 360,000 tested, 4.4% active. Potency, µM (titrated, usually from 114 µM), hits mostly inhibitors. AID 504333; also: nearly all actives have a fitted effect of over 60% in size
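Complex of BAZ2B and biotin-H3K14Ac (50 nM apiece) forms over 30 min at RT, then faces library compounds up to 110 uM for another 30 min; AlphaScreen beads added, 20 min dark incubation, luminescence read.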
G9a inh – G9a (human) methyltransferase inhibition. AID 504332. Potency, µM (top dose mostly 102 µM), usual class: inhibitors. G9a H3K9 monomethylation, AlphaScreen, 2 h. Q96KQ7. 350,000 tested, 8.8% active; also: nearly all actives have a fitted effect of over 75% in size
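Step 1: enzyme (final 20 nM) with compound, 15 min RT. Step 2: substrate peptide 500 nM and SAM 20 uM, 2 h RT. Step 3: anti-H3K9me1 antibody and AlphaScreen beads, 10 min, then plate read.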
L3MBTL1 block – blocks human L3MBTL1 | AlphaScreen L3MBTL1–H3K9me1 peptide binding | Potency, µM (doses to about 57.1 µM), most hits filed as inhibitors | Q9Y468 | 230,000 tested, 0.66% active; also: nearly all actives have a fitted effect of over 60% in size
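First, the protein-peptide complex forms for 30 min at room temperature (L3MBTL1 50 nM, biotinylated H3K9me1 peptide 75 nM). Next, compounds are pin-transferred and incubated 30 min. Finally, AlphaScreen beads are added and read after 30 min.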
JMJD2A Tudor – JMJD2A Tudor domain (human) inhibition | Potency, µM (doses to about 114 µM), most hits filed as inhibitors | AlphaScreen JMJD2A-Tudor / H3K4me3 peptide binding | O75164 | 390,000 tested, 4.4% active; also: nearly all actives have a fitted effect of over 50% in size
Hits are given with their value; n = inactive; u = inconclusive; x = not tested or not shown; ! = a repeat was not active; [ ] = remark or other dose. Rows were chosen to be rich in hits. Some 10% of all compounds tested hit in one or more screens of this group. Calls follow the shape of the dose curve; as a rule, active = well fitted curve in the direction sought with a large enough effect; inconclusive = small, poorly fitted or top-dose-only effect, or another doubt; inactive = no such curve, though single readings can be large; an effect the other way counts as inactive or inconclusive.

SMILES | HP1b chromo inh | GLS inh | BAZ2B block | G9a inh | L3MBTL1 block | JMJD2A Tudor
CC(=O)N1CCC(=NNS(=O)(=O)c2cccc([N+](=O)[O-])c2)CC1 | n | n | n | 10µM | x | n
NCCCC[C@H]1NC(=O)[C@H](CCC(=O)O)NC(=O)c2cc([N+](=O)[O-])cc(I)c2OCC[C@@H](C(N)=O)NC1=O | n | u | n | 25µM | n | 50µM
CN1c2ccsc2C(O)=C(C(=S)Nc2ccccc2)S1(=O)=O | n | n | u | u | x | u
Cc1ccc(N(CC(=O)NC2CCCCC2)C(=O)Cn2nnc(-c3ccc(C)o3)n2)cc1 | n | n | n | n | n | n
COc1ccc(C(=O)N/N=C/c2ccc(OC)c(CN3CCN(c4ccc(F)cc4)CC3)c2)cc1 | n | n | n | n | n | u
COc1ccc(OC)c(CNC(=O)c2ccc(N3Cc4ccccc4Oc4ncccc43)s2)c1 | n | n | n | n | x | n
CCOC(=O)C1=NNC(C(=O)c2ccc(Cl)cc2)C1c1ccc(OC)cc1 (configuration not stated) | n | n | n | u | n | n
Cc1ccc(S(=O)(=O)N2CCC(C(=O)Nc3ccc(C)c(Cl)c3)CC2)cc1 | n | n | n | n | x | n
COc1cccc(OC)c1C(=O)Nc1nc(-c2ccccc2)cs1 | n | n | n | n | n | n
O=C(NN1CCCCC1)c1cccc2ccccc12 | n | n | n | n | n | n
COc1ccccc1NC(=O)c1sc2ncn(Cc3ccccc3Cl)c(=O)c2c1C | n | n | n | n | x | n
N/C(=N\NC(=O)Nc1ccc(Cl)cc1)c1ccccn1 | n | u | 16µM | n | u | 45µM
CC1CCN(c2oc(Cc3cccc4ccccc34)nc2C#N)CC1 | u | n | u | 8.91µM | u | u
CCCCNC(=O)CCC(=O)NNc1nc2ccccc2c2nc(-c3ccccc3)nn12 | n | n | 89µM! | n | n | n
CN(c1ccc(-c2csc(NC(=O)CCCc3nc4ccccc4c(=O)[nH]3)n2)cc1)S(C)(=O)=O | x | n | x | x | x | x
CC1=C(C(=O)OCc2ccccc2)C(c2ccc([N+](=O)[O-])cc2)NC(=O)N1CCCC(=O)O (configuration not stated) | n | n | n | 44.7µM | n | n
COc1ccc2[nH]cc(CCNC(=O)c3cnn(-c4ccc(C)cc4)c3C3CCN(C(=O)OC(C)(C)C)CC3)c2c1 | n | n | n | n | x | u
Cc1ccccc1NC(=O)COC(=O)c1ccccc1SCC(=O)N1CCCC1 | n | n | n | u | x | n
CCOC(=O)c1c(/N=C/c2cccc([N+](=O)[O-])c2O)sc(C)c1C | 45µM | n | 45µM | 7.1µM | n | 50µM
Cc1noc(C)c1CSCC(=O)Nc1cc(C(F)(F)F)ccc1N1CCCCC1 | n | n | n | 40µM | n | n
COc1ccc(S(=O)(=O)Nc2cc3c4c(c2)CC(=O)N4CCC3)cc1 | n | n | n | 32µM | n | n
Cc1ccc(N2C(=O)CC(Sc3cccs3)C2=O)cc1 (configuration not stated) | n | n | n | 35µM | n | n
CC(/C=C1\SC(=S)N(NC(=O)c2ccc(C)cc2)C1=O)=C\c1ccccc1 | n | n | u | u | n | u
Cc1cc(C)nc(Nc2ccc(O)cc2)n1 | n | n | n | n | x | n
Cc1cc(O)c(/C=N/Nc2ccc(F)cc2)c(=O)o1 | n | n | n | 4.5µM | n | u
SMILES | HP1b chromo inh | GLS inh | BAZ2B block | G9a inh | L3MBTL1 block | JMJD2A Tudor
Cc1ccccc1-n1c(SCC(=O)c2cc(C)n(C)c2C)nnc1-c1ccncc1 | n | n | u | 71µM | n | n
O=C(Cc1c[nH]c2ccccc12)Nc1nc2ccccc2[nH]1 | n | n | n | 79µM | n | u
Fc1ccccc1N1CCN(Cc2cccnc2)CC1 | u | n | 56.2µM | 28.2µM | n | 1.58µM
O=[N+]([O-])c1cccc(N=Nc2ccc(O)cc2O)c1 | n | n | x | x | x | u
CCSc1nc(=S)cc(C)[nH]1 | n | n | n | 10µM | n | n
Cn1c(=O)c2sccc2n2c(CCCC(=O)Nc3ccc(Oc4ccc(Cl)cc4)cc3)nnc12 | n | n | n | n | x | n
c1ccc(N=c2nc(-c3ccccc3)n(-c3ccccc3)s2)cc1 | n | x | x | x | x | n
Cc1ccc(C)c(-n2c3nc(=O)n(C)c(=O)c-3cc3ccccc32)c1 | n | n | n | 79.4µM | n | n
O=C(NC(=S)NNC(=O)c1ccco1)c1ccc(F)cc1 | n | n | n | 13µM | x | n
CN(C)CCCN(C(=O)c1ccc(S(=O)(=O)N2CCCC2)cc1)c1nc2c(F)cc(F)cc2s1 | n | n | n | u | n | n
COc1cccc(CN2CCN(C(=O)c3ccc(-c4ccccc4)cc3)CC2)c1 | 32µM | n | 50µM | 13µM | n | 2.2µM
CN(C)S(=O)(=O)c1cccc(NC(=O)c2ccc3c(c2)S(=O)(=O)N=C2CCCCCN23)c1 | x | x | n | 31.6µM | n | x
O=C(Nc1ccccc1)/C(=C/c1cccnc1)NC(=O)c1ccccc1 | n | n | n | n | x | n
O=C(C1CCC(CNS(=O)(=O)c2cccc3nsnc23)CC1)N1CC=C(c2ccccc2)CC1 (configuration not stated) | n | n | n | 89µM | x | n
COc1ccc(OC)c(NC2=C(c3ccccc3)C(=O)c3ccccc32)c1 | 13µM | n | 5.6µM | 11µM | x | 13µM
CCc1ccc(CN(C(=O)c2ccc(OC)cc2)C2CCS(=O)(=O)C2)cc1 (configuration not stated) | n | n | n | n | x | n
C[C@@H]1NC(=O)c2cc([N+](=O)[O-])cc(I)c2OCC[C@@H](C(N)=O)NC(=O)[C@H](CCCCN)NC1=O | n | n | n | 45µM | n | n
CC1CCN(C(=O)Cn2cc(SCC(=O)NCc3ccc(F)cc3)c3ccccc32)CC1 | n | n | n | n | x | n
COc1ccc(/C(C)=N/N=C2/NC(=O)CC(C(=O)O)S2)cc1 (configuration not stated) | n | u | n | n | n | 45µM
O=[N+]([O-])c1cc(/C=N/N2CCN(c3ccccc3)CC2)ccc1Cl | n | n | u | n | n | n
Cc1ncoc1C(=O)N1CCc2c([nH]c3ccccc23)C1C1CCCCC1 (configuration not stated) | n | n | 25µM | x | n | u
CCc1ccccc1N1CSC2=C(C#N)C(c3ccccc3F)CC(=O)N2C1 (configuration not stated) | u | n | 56µM | 0.79µM | n | 22µM
C=CCOc1ccc(CNc2nn[nH]n2)cc1OC | n | n | n | n | x | u

Bioassay records: PubChem, National Center for Advancing Translational Sciences (NCATS)
